Experimental data reported in ChEMBL document CHEMBL3433997, “St. Jude Leishmania screening dataset” (2016).

Experiments:
Format in all cases: functional
[1] = target: Solute carrier family 2, facilitated glucose transporter member 1 (Homo sapiens) (UniProt P11166); test: ST_JUDE_LEISH: Cytotoxicity at 2uM final concentration against transgenic Leishmania Mexicana promastigotes LmGLUT1 that are glucose transport deficient and complemented with the human glucose transporter GLUT1. Activity is measured by DNA content using SYBR green in vitro
[2] = target: Hexose transporter 1 (Plasmodium falciparum) (UniProt O97467); test: ST_JUDE_LEISH: Cytotoxicity at 2uM final concentration against transgenic Leishmania Mexicana promastigotes LmPfHT that are glucose transport deficient and complemented with the Plasmodium falciparum hexose transporter. Activity is measured by DNA content using SYBR green in vitro
[3] = target: Glucose transporter (Leishmania mexicana) (UniProt O61059); test: ST_JUDE_LEISH: Cytotoxicity at 2uM final concentration against transgenic Leishmania Mexicana promastigotes LmGT2 that are glucose transport deficient and complemented with the L. Mexicana glucose transporter 2. Activity is measured by DNA content using SYBR green in vitro

Solute carrier family 2, facilitated glucose transporter member 1 (Homo sapiens), sequence (P11166 whole entry): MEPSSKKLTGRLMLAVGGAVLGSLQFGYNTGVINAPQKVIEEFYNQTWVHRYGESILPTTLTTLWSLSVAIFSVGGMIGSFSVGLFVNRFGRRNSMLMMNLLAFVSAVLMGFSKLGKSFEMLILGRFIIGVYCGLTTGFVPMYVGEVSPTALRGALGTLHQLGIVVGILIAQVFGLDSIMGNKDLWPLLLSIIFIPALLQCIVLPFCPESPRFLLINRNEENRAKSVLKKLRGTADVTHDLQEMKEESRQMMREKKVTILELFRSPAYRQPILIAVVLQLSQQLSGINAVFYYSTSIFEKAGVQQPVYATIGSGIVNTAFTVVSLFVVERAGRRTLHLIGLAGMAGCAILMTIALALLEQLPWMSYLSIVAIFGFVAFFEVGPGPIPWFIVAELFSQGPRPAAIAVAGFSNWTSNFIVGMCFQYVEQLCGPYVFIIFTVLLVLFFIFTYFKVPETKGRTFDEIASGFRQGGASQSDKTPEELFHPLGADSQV

Structure (SMILES)	inhibition [1] [%]	inhibition [2] [%]	inhibition [3] [%]
CS(=O)(=O)c1ccc2nc(NC(=O)c3csnn3)sc2c1	3.22	3.89	4.47
CCCCCCNC(=O)c1nn(CCN2CCC(N3CCCC3)CC2)cc1-c1ccc(Cl)c(Cl)c1	0.97	1.84	1.8
CC(C)C[C@H](NC(=O)c1ccc(OCCN2CCOCC2)cc1)C(=O)N[C@H](/C=N/N1CCNC1=O)CCc1ccccc1	6.57	6.05	4.07
O=C(NCC1COc2ccccc2O1)c1cnc2c(c1)nc(-c1c[nH]c(-c3ccccc3)n1)n2CCSCc1c(F)cccc1Cl (stereo unspecified)	4.51	3.79	3.91
COc1ccc2nccc([C@@H](O)CN3CCC(NCCOc4ccccc4[N+](=O)[O-])CC3)c2c1	2.3	2.26	0.09
N#Cc1ccc(N[C@@H](CC2CCCCC2)C(=O)Nc2ccc(-c3ccccc3)cc2)c2ccccc12	2.38	3.08	3.75
O=C(Nc1cccc(-c2nn3ccccc3c2-c2ccnc(Nc3cccc(-c4cnco4)c3)n2)c1)C1CCCCC1	1.06	3.39	-0.16
CCCN(CCC)CCOc1ccc(C(O)(C#CC(O)(c2ccc(OCCN(CCC)CCC)cc2)c2cccc(Cl)c2)c2cccc(Cl)c2)cc1 (stereo unspecified)	7.1	4.78	2.38
Oc1c(C(Nc2nc3ccccc3s2)c2ccccc2)ccc2cccnc12 (stereo unspecified)	2.66	3.92	-1.54
CS(=O)(=O)c1ccc(CNCc2cccc(-c3cccc(-c4nc5cc(C(F)(F)F)ccc5[nH]4)c3)c2)cc1	5.54	5.92	3.97
O=C(NCc1cccc(C(F)(F)F)c1)c1ccc(CNC(=O)c2ccc(O)c(-c3ccc(Cl)c(Cl)c3)c2)cc1	5.02	2.57	3.47
O=C(NC1CCN(c2ccnc3ccccc23)C1)c1ccc(OC(F)(F)F)cc1 (stereo unspecified)	1.75	1.97	2.7
CCc1ccc(CN2CCC(CN(c3ccc(N4CCOCC4)c(F)c3)S(=O)(=O)c3ccc(C(C)(C)CC)cc3)CC2)cc1	3.54	0.74	3.68
CN(C)C(=O)C(CC(=O)NCc1ccccc1Cl)N(C)C.CN(C)C(=O)CC(C(=O)NCc1ccccc1Cl)N(C)C (stereo unspecified)	3.97	4.82	4.89
Cc1cc(=NN=Cc2ccccc2Cl)c2cc(C(F)(F)F)ccc2[nH]1	-0.33	-0.65	1.27
Cc1cc2c(cc1C(F)(F)F)N(C(=O)Nc1cccc(C(=O)NC3CCN(Cc4ccccc4)CC3)c1)CC2	2.13	3.38	3.16
COc1ccc2c(NN=CC=Cc3ccccc3)ccnc2c1	9.5	6.81	11.6
